Test results published in PubChem BioAssay AID1918 (Vanderbilt High Throughput Screening Facility, 2009).
Among all 130,000 compounds or so, about 2,500 (1.9%) were called active. For the sample, actives were picked, then their nearest neighbours and some compounds at random. A number with no mark means an inactive call.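 How the source made its calls: active means signal ratio slope over the read window, or its plate-corrected B-score, at least 3 SD from the plate mean, either direction; inactive means the rest.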

target: ATP-sensitive inward rectifier potassium channel 1 (Homo sapiens) (UniProt P48048); test: Kir1.1 channel activity modulation, library screen – cell-based, thallium flux, MLSMR library, primary screen (AID 1918); conditions: Tet-inducible ROMK, thallium flux fluorescence; at 10 µM; actives lie on both sides;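 further: B-score of the F/F0 ratio slope over 7 to 12 s after thallium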
Sequence (P48048 whole entry, looked up): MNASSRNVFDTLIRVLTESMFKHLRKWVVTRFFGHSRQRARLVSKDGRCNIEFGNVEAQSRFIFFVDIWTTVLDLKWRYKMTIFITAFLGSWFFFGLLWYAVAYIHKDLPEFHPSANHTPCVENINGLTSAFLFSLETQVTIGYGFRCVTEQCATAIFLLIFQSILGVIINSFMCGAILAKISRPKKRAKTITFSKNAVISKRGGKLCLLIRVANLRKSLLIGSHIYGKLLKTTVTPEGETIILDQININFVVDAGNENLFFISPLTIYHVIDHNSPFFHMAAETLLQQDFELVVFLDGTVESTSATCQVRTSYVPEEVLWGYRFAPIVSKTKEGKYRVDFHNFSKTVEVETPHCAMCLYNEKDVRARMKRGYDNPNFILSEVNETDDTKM

Q: How did the B-score turn out when `O=S(=O)(Nc1ncccn1)c1ccc(NS(=O)(=O)c2cccc(Cl)c2Cl)cc1` was run?
A: 0.305

Q: `CCCCc1nc(NCCN)c(C#N)c2c1CSC(C)(C)C2` was tested. Which B-score did it give?
A: -3.92 (active)

Q: Which B-score does the source give for `Cc1ccc(-c2csc(NC(=O)c3cnccn3)n2)cc1C` here?
A: 1.18

Q: How did the B-score turn out when `Fc1cccc(CSc2nnc3ccc(-c4ccncc4)nn23)c1` was run?
A: 1.92

Q: With `CCOC(=O)c1c(NC(=O)CCl)sc(C(=O)N(CC)CC)c1C` as the compound, how does the B-score read?
A: 1.96 (active)

Q: How did the B-score turn out when `COc1ccc(C(=O)NC2CCN(C(=S)NCCc3ccccc3)CC2)cc1` was run?
A: -0.464

Q: With `COc1ccc(CCNC(=O)COC(=O)/C=C/c2cccs2)cc1OC` as the compound, how does the B-score read?
A: -0.931

Q: How did the B-score turn out when `COc1cc2sc(C)nc2cc1C` was run?
A: 1.46

Q: For `CCCOc1ccccc1C(=O)NCCCC(=O)O`, which B-score is on record?
A: 0.945

Q: `Cc1ccc(N(C(=O)C(F)(F)F)C(C(=O)NC2CCCCC2)c2ccncc2)cc1C` (configuration not stated) was tested. Which B-score did it give?
A: -0.0116

Q: Which B-score does the source give for `CN(CC(=O)Nc1ccc(N2CCOCC2)cc1)CC(=O)Nc1ccccc1[N+](=O)[O-]` here?
A: -0.00205

Q: How did the B-score turn out when `O=S(=O)(NCc1ccco1)c1cnc(Cl)c(Cl)c1` was run?
A: 0.266

Q: For `COc1ccc(N2CCN(C(=O)C3CCN(S(=O)(=O)c4ccc(C)cc4)CC3)CC2)cc1`, which B-score is on record?
A: 0.00237

Q: For `O=C(Cc1ccccc1Cl)N1CCN(c2ccccn2)CC1`, which B-score is on record?
A: -4.7 (active)

Q: With `Cc1[nH]n(-c2cccc(Cl)c2)c(=O)c1/C=N/n1c(C)nc2ccccc2c1=O` as the compound, how does the B-score read?
A: 0.302

Q: With `Cc1ccc(N(C(=O)c2ccc(S(=O)(=O)N(C)C)cc2)C2C=CS(=O)(=O)C2)cc1` (configuration not stated) as the compound, how does the B-score read?
A: -0.406

Q: `O=S(=O)(c1ccc2c(c1)OCCO2)N1CCc2ccccc21` was tested. Which B-score did it give?
A: 0.399

Q: How did the B-score turn out when `Cc1ccc(C(=O)N/C(=C\c2ccco2)C(=O)NC2CCS(=O)(=O)C2)cc1` (configuration not stated) was run?
A: 0.484

Q: Which B-score does the source give for `COc1ccc(CC(=O)N[C@@H](CCSC)c2nc3ccccc3[nH]2)cc1` here?
A: -1.58

Q: `O=C1c2ccccc2C(=O)N1c1ccccc1S(=O)C(F)(F)F` (configuration not stated) was tested. Which B-score did it give?
A: -0.708

Q: For `C/C(=N\Nc1nc(N2CCOCC2)nc(N2CCOCC2)n1)c1ccc([N+](=O)[O-])cc1`, which B-score is on record?
A: 0.473

Q: Which B-score does the source give for `O=C(CCl)N(Cc1cccc([N+](=O)[O-])c1)c1cccc(Cl)c1` here?
A: -3.06 (active)

Q: How did the B-score turn out when `COC(=O)CN1C(=O)N/C(=C/c2ccc(OC)c(C)c2OC)C1=O` was run?
A: 1.31

Q: How did the B-score turn out when `CCOc1cccc(C(=O)Nc2nnc(-c3cccs3)s2)c1` was run?
A: 1.45

Q: Which B-score does the source give for `CCCC(=O)NC(=S)Nc1ccc(CN2CCOCC2)cc1` here?
A: 0.069

Q: For `COc1ccc(CCNC(=O)COC(=O)Cc2cc(OC)c(OC)c(OC)c2)cc1`, which B-score is on record?
A: 0.986

Q: How did the B-score turn out when `CCOC(=O)CSc1nnc(-c2ccc([N+](=O)[O-])cc2)o1` was run?
A: -0.954

Q: For `O=C(NNC(=S)NCc1ccco1)C(c1ccccc1)c1ccccc1`, which B-score is on record?
A: -0.0839

Q: Which B-score does the source give for `CCN(CC)S(=O)(=O)c1ccc(Cl)c(NC(=O)c2ccncc2)c1` here?
A: -0.305

Q: How did the B-score turn out when `O=C1/C(=C\c2ccccc2Cl)SC(=S)N1CCC(=O)N1CCCc2ccccc21` was run?
A: -0.502

Q: `COc1ccc(/C=C/C(=O)N2CCCC2)cc1OC` was tested. Which B-score did it give?
A: 1.08

Q: For `CC(C)C(c1nnnn1C(C)(C)C)N1CCN(Cc2cccnc2)CC1` (configuration not stated), which B-score is on record?
A: 1.58

Q: `COc1ccc(C(CCNCc2ccccc2F)c2ccc(F)cc2)cc1` (configuration not stated) was tested. Which B-score did it give?
A: -2.56 (active)

Q: `CC(=O)Nc1nc2ccccc2n1Cc1ccc(C)cc1` was tested. Which B-score did it give?
A: -0.122

Q: `Cn1c(-c2ccccc2)c[n+]2c1CCCCC2` was tested. Which B-score did it give?
A: 0.591

Q: How did the B-score turn out when `CNc1nccc(-c2ccc(Cl)cc2)c1C#N` was run?
A: -3.41 (active)

Q: How did the B-score turn out when `CC(C)OCC(O)CN1CCN(C(c2ccccc2)c2ccccc2)CC1` (configuration not stated) was run?
A: -0.0404

Q: For `Cc1nn(CC(=O)Nc2ccc3c(c2)OCO3)c(C)c1[N+](=O)[O-]`, which B-score is on record?
A: 0.634

Q: How did the B-score turn out when `COc1cc(NC(=O)COC(=O)c2cnc(C)cn2)c(C)cc1[N+](=O)[O-]` was run?
A: -0.377

Q: With `COc1ccc(-c2[nH]ncc2CN(C)Cc2cc(C)[nH]n2)c(F)c1` as the compound, how does the B-score read?
A: 0.139

Q: `O=C(CCS(=O)(=O)Cc1ccccc1)Nc1ccc2c(c1)OCCO2` was tested. Which B-score did it give?
A: 0.0737

Q: `O=C(/C=C/c1ccc(N2CCOCC2)cc1)c1ccccc1` was tested. Which B-score did it give?
A: -3.77 (active)

Q: For `COC(=O)N/N=C/c1cn(CCCOc2ccc(C)cc2)c2ccccc12`, which B-score is on record?
A: 0.506

Q: Which B-score does the source give for `COc1cc2c(C(=O)N3CCN(C)CC3)c(CSc3ccccc3)n(C)c2cc1Br` here?
A: -0.529

Q: With `CCO/C=C1\C(=O)N(c2ccc(OCC)cc2)C(=O)c2ccccc21` as the compound, how does the B-score read?
A: -0.0391

Q: How did the B-score turn out when `CCOc1ccc(C(C)C)cc1S(=O)(=O)n1nc(C)cc1C` was run?
A: -0.531

Q: How did the B-score turn out when `O=S(=O)(c1ccccc1)N(CC(O)CN1CCCCC1)c1ccccc1` (configuration not stated) was run?
A: -0.476

Q: `CCOC(=O)Cc1csc(NC(=O)CSc2ccc(Br)cc2)n1` was tested. Which B-score did it give?
A: -2.72 (active)

Q: For `CSc1ccc(CNCCN2CCOCC2)cc1`, which B-score is on record?
A: -0.131

Q: `COc1cccc(CC2(CO)CCCN(CC3=Cc4cc(OC)ccc4OC3)C2)c1` (configuration not stated) was tested. Which B-score did it give?
A: -0.447

Q: Which B-score does the source give for `C/C(Cc1ccccc1)=N\NC(=O)CNC(=O)c1ccccc1Cl` here?
A: 0.223

Q: How did the B-score turn out when `COc1cccc(NC(=O)CC2C(=O)NCCN2C(=S)Nc2ccc(F)cc2)c1` (configuration not stated) was run?
A: -0.0401

Q: Which B-score does the source give for `COc1ccc(C(=O)NC2CCN(C(=S)Nc3ccccc3)CC2)cc1` here?
A: 0.59

Q: Which B-score does the source give for `CC(Sc1nnnn1C1CCCCC1)C(=O)O` (configuration not stated) here?
A: 0.253

Q: Which B-score does the source give for `CCOC(=O)CSc1ccccn1` here?
A: -0.519

Q: How did the B-score turn out when `CCCc1ccc(OCC(=O)NNC(=S)NC(=O)c2ccco2)cc1` was run?
A: 4.19 (active)

Q: For `COc1cc2c(cc1OC)C(/C=C/c1ccco1)=NCC2`, which B-score is on record?
A: -7.44 (active)

Q: `COCc1c(N)c(C)nc(Cl)c1C#N` was tested. Which B-score did it give?
A: 0.228

Q: Which B-score does the source give for `CC(=O)Oc1ccc(C)cc1N1C(=O)c2ccc(C(=O)O)cc2C1=O` here?
A: 0.575

Q: With `Cc1cccn2c(=O)c3cc(C(=O)N4COCC4(C)C)n(C)c3nc12` as the compound, how does the B-score read?
A: -4.56 (active)

Q: `C=CCOC(=O)C1=C(C)N=C2SCCC(=O)N2C1/C=C/c1ccccc1OC` (configuration not stated) was tested. Which B-score did it give?
A: -2.24

Q: `COc1ccc(C(CC(=O)O)NC(=O)Cc2ccccc2)cc1` (configuration not stated) was tested. Which B-score did it give?
A: -0.208

Q: Which B-score does the source give for `COc1ccccc1C(c1nnnn1CC1CCCO1)N1CCN(c2ccccc2)CC1` (configuration not stated) here?
A: -0.18

Q: Which B-score does the source give for `O=C(Nc1ccccc1)N1CCN(Cc2ccccc2)CC1` here?
A: -0.796

Q: `CSCCNCc1cn(-c2ccc(F)cc2F)nc1-c1ccccc1C` was tested. Which B-score did it give?
A: -0.924

Q: For `COc1ccccc1C(=O)N1CC2(C)CC1CC(C)(C)C2` (configuration not stated), which B-score is on record?
A: -0.0792

Q: How did the B-score turn out when `Cc1nc2ccccc2nc(=O)c1NNc1ccc([N+](=O)[O-])cc1` was run?
A: 3.6 (active)

Q: `Cc1ccc(NC(=O)CN2CCC(C(N)=O)CC2)cc1[N+](=O)[O-]` was tested. Which B-score did it give?
A: -0.771

Q: Which B-score does the source give for `Cc1cc2cc(CN(Cc3cccs3)Cc3nnnn3CC3CCCO3)c(=O)[nH]c2cc1C` (configuration not stated) here?
A: -5.43 (active)

Q: How did the B-score turn out when `COC(=O)c1ccccc1NC(=O)C1CCN(S(=O)(=O)c2cc(OC)ccc2OC)CC1` was run?
A: 2.29 (active)

Q: `Cc1cccc(C(=O)Nc2ccccc2C(=O)NCc2cccnc2)c1` was tested. Which B-score did it give?
A: -0.294

Q: `COc1cccc(NC(=S)N(Cc2ccc(C)cc2)Cc2ccccn2)c1` was tested. Which B-score did it give?
A: 0.0921

Q: `CSc1ccccc1NC(=O)CN(C)CC(=O)Nc1ccc(Cl)cc1[N+](=O)[O-]` was tested. Which B-score did it give?
A: -1.12

Q: For `CS(=O)(=O)c1ccc2c(c1)SC1=NC(=O)/C(=C/c3ccco3)C(=N)N12`, which B-score is on record?
A: 0.317

Q: How did the B-score turn out when `COC(=O)Cn1cc(C(=O)c2cccs2)c2ccccc21` was run?
A: 0.201

Q: For `CC(C)(c1ccccc1)c1ccc(OCCN)cc1`, which B-score is on record?
A: -2.62 (active)

Q: How did the B-score turn out when `COc1cc(-n2c(C)nc3cc(C(=O)NCc4ccco4)ccc32)cc(OC)c1OC` was run?
A: 2.33

Q: For `CC(C)OCCCNC(=O)C1CC(=O)N(C2CCCCCCC2)C1` (configuration not stated), which B-score is on record?
A: -0.488

Q: Which B-score does the source give for `Cc1ccc(C(=O)N/C(=C\c2ccco2)C(=O)N2CCSCC2)cc1C` here?
A: 1.44

Q: How did the B-score turn out when `CCC1(C)Cc2c(sc3nc4n(c(=O)c23)CCCS4)CO1` (configuration not stated) was run?
A: -0.196

Q: With `COC(=O)Cn1cc(/C=C/[N+](=O)[O-])c2ccccc21` as the compound, how does the B-score read?
A: -8.61 (active)

Q: Which B-score does the source give for `COc1ccc(C(=O)N2CC3(C)CC2CC(C)(C)C3)cc1OC` (configuration not stated) here?
A: 0.464

Q: With `CN(C)/C=C/C(=O)c1cnc2sccn2c1=O` as the compound, how does the B-score read?
A: -0.835

Q: Which B-score does the source give for `COc1ccc(-c2onc(C)c2-c2ccc3c(c2)OCCO3)c(O)c1` here?
A: -0.0517

Q: Which B-score does the source give for `CCN(CC)S(=O)(=O)c1ccc(NC(=O)c2cccnc2Cl)c(NC(=O)c2cccnc2Cl)c1` here?
A: 0.845

Q: Which B-score does the source give for `COc1ccc(N2CCN(C(=O)COc3ccc4c(C)cc(=O)oc4c3)CC2)cc1` here?
A: -0.589

Q: Which B-score does the source give for `CN(c1ccccc1)c1ccc(/C=c2\s/c(=C(/C#N)C(=O)C(C)(C)C)n(Cc3ccco3)c2=O)cc1` here?
A: -5.56 (active)

Q: `CCOc1cccc(-n2nnnc2-c2ccc(OC)cc2)c1` was tested. Which B-score did it give?
A: 2.1

Q: How did the B-score turn out when `NC(=O)c1ccccc1N(Cc1ccccc1)S(=O)(=O)c1ccccc1` was run?
A: 3.2 (active)

Q: For `COc1ccc(Br)cc1/C=N/NC(=O)c1cccc(S(=O)(=O)N2CCOCC2)c1`, which B-score is on record?
A: -0.0649

Q: How did the B-score turn out when `CN(C)c1ccc2c(=O)[nH][nH]c(=O)c2c1` was run?
A: 0.291

Q: Which B-score does the source give for `Nc1ncnc(Nc2cccc(Cl)c2Cl)n1` here?
A: -0.357

Q: With `Cc1cc(/C=C2/NC(=O)NC2=O)c(C)n1-c1cccnc1` as the compound, how does the B-score read?
A: 0.0128

Q: For `COc1ccc(-c2nc(CN3CCN(c4ncccn4)CC3)c(C)o2)cc1C`, which B-score is on record?
A: -0.768

Q: With `S=C(c1ccc(-c2ccccc2)o1)N1CCCCC1` as the compound, how does the B-score read?
A: -1.97

Q: With `CC(=O)c1cccc(CN2CCC(CO)(Cc3ccccc3)CC2)c1` as the compound, how does the B-score read?
A: -0.319

Q: For `Cc1cccc(-n2c(C)cc(/C=N/NC(N)=S)c2C)c1`, which B-score is on record?
A: 2.21
